Compounds without any hit were thinned out: in the full panel of roughly 83,000, 20% have a hit.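 Values shown are percent growth following 48 h exposure of cells in 96-well plates to a single concentration of compound; below 10 was considered active.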 Calls of active or inactive are those of the source.
Tested on: NCI-H23 lung
Experiment: NCI-60 one-dose screen, 48 h (100 = growth as untreated, 0 = no growth, -100 = all killed)
Details: 10 µM

Row | Compound | growth
1 | CNC(=S)Sc1ccc([N+](=O)[O-])cc1[N+](=O)[O-] | 83.5% (inactive)
2 | O=C(CCc1ccccc1)N1CCN(C(=O)CCc2ccccc2)CC1 | 101% (inactive)
3 | Cn1cnc([N+](=O)[O-])c1/C=C1\Oc2ccc(Cl)cc2C1=O | 93.9% (inactive)
4 | NC1CCC(Nc2nc(NCc3ccc(-c4ccco4)nc3)c3ncn(C4CCCC4)c3n2)CC1 (stereo unspecified) | -18.1% (active)
5 | CCCCCN(CCCCC)C(C)C(O)c1ccc2cc(Cl)c3ccccc3c2c1 (stereo unspecified) | 84.9% (inactive)
6 | O=C(NNC(=O)c1ccncc1)Nc1ccc([N+](=O)[O-])cc1 | 94.7% (inactive)
7 | CC1(C)CNC(=O)N1 | 104% (inactive)
8 | O=C(N/N=C/c1ccccc1O)c1ccccc1 | 41.3% (inactive)
9 | CCn1nc(-c2ccccn2)c2cccnc2c1=S | 36.8% (inactive)
10 | CCN(CC)CCn1c(=N)n(CC(O)c2ccc(Cl)c(Cl)c2)c2ccccc21 (stereo unspecified) | 91.2% (inactive)
11 | O=C(O)c1ccc(CNc2ccc(C(=O)CCl)cc2)cc1 | 116% (inactive)
12 | COc1cc(CSc2nc3ccc(C)cc3c(=O)n2Cc2ccccc2)cc(OC)c1OC | 21.3% (inactive)
13 | COc1cc(C(c2c[nH]c3ccccc23)N2CCCC2)ccc1OCc1ccccc1 (stereo unspecified) | 82% (inactive)
14 | Cn1c([N+](=O)[O-])cnc1C=C1C(=O)c2ccccc2C1=O | 53.7% (inactive)
15 | [O-]c1c[n+](-c2ccc(Cl)cc2)no1 | 106% (inactive)
16 | O=C1CC[C@@H](C(=O)N[C@H]2CSSC[C@@H](C(=O)NCCc3ccccc3)NC(=O)[C@H](Cc3ccccc3)NC(=O)[C@@H]3CCCN3C(=O)[C@@H]3CCCN3C2=O)N1 | 92.7% (inactive)
17 | COc1cc(C2C(C#N)=C(c3c[nH]c4ccccc34)Nc3nc(N)[nH]c(=O)c32)cc(OC)c1OC (stereo unspecified) | 80.7% (inactive)
18 | COc1cc(C(=O)n2nc(N)c3c(C)cc(C)nc32)cc(OC)c1OC | 88.8% (inactive)
19 | N#CN1CC[C@H](C(=O)Nc2ncc(-c3ccccc3)s2)C1 | -9.83% (active)

Row | Compound | growth
20 | COC(=O)[C@]12CC[C@@H](C)[C@H](C)[C@@H]1C1=CC[C@@H]3[C@@]4(C)C[C@@H](O)[C@H](O)[C@@](C)(CO)[C@@H]4[C@H](O)C[C@@]3(C)[C@]1(C)CC2 | -50% (active)
21 | O=C1/C(=C/c2ccc(O)cc2)Oc2ccc(Cl)cc21 | 71.4% (inactive)
22 | COc1ccc(/C=C2\CCC3C(CCCC34OCCO4)C2=O)cc1 (stereo unspecified) | 94.2% (inactive)
23 | Cc1ccc2c3c(cccc13)-c1ccccc1C2=O | 86.5% (inactive)
24 | COc1ccc(C(=O)/C=C/c2cc(-c3ccc4c(c3)OCO4)n[nH]2)cc1OC | 61.6% (inactive)
25 | N=C(N)c1ccc(-c2ccc(-c3ccccc3)s2)cc1F | -65.9% (active)
26 | CN(C)c1ccc2c(c1)OC(N)=C(C#N)C2c1ccc2c(c1)CCCN2C (stereo unspecified) | 33.3% (inactive)
27 | CCOC(=O)c1c(C(F)(F)F)n([O-])c2ccc(OC)cc2[n+]1=O | 30.3% (inactive)
28 | CNC(=O)c1cc(Oc2ccc(NC(=O)Nc3ccc(Cl)c(OC4CCCCC4)c3)c(F)c2)ccn1 | 21.4% (inactive)
29 | COC(=O)[C@]12CC[C@@H](C)[C@H](C)[C@@H]1C1=CC[C@@H]3[C@@]4(C)CC(=O)[C@H](O)[C@@]5(C)COC(=C45)C[C@@]3(C)[C@]1(C)CC2 | -66.5% (active)
30 | O=[N+]([O-])c1ccc(-c2nc(Cl)c3c(n2)CCCC3)o1 | 88.5% (inactive)
31 | C/C(=N\NC(N)=S)C(C)(C)O | 93.6% (inactive)
32 | FC(F)(F)c1ccc(-c2ncc(-c3ccc(C(F)(F)F)cc3)c(NCc3cc(C(F)(F)F)cc(C(F)(F)F)c3)n2)cc1 | 39.3% (inactive)
33 | Oc1[nH]c2ccccc2c1/C=c1/cc2c(c(-c3ccc(C(F)(F)F)cc3)n1)=Nc1ccccc1-2 | 71.1% (inactive)
34 | Cc1ccc(C(=O)O)c(N)c1C | 94.4% (inactive)
35 | CC(=O)n1nc(C(=O)OC(C)(C)C)c2cc(F)c(F)cc21 | 101% (inactive)
36 | COc1cc(N=C2C(=O)N(Cc3ccccc3)c3ccccc32)cc(OC)c1OC | 89.9% (inactive)
37 | NC(N)=NS(=O)(=O)c1ccc(Nc2ccc3nnc(-c4ccncc4)n3n2)cc1 | 102% (inactive)
38 | CC(=O)c1ccc(NCn2nc(-c3ccc(Cl)cc3)oc2=S)cc1 | 104% (inactive)

Tested on: NCI-H226 lung
Experiment: as above
Details: 10 µM

Row | Compound | growth
39 | CNC(=S)Sc1ccc([N+](=O)[O-])cc1[N+](=O)[O-] | 78.9% (inactive)
40 | O=C(CCc1ccccc1)N1CCN(C(=O)CCc2ccccc2)CC1 | 99.3% (inactive)
41 | Cn1cnc([N+](=O)[O-])c1/C=C1\Oc2ccc(Cl)cc2C1=O | 94.8% (inactive)
42 | NC1CCC(Nc2nc(NCc3ccc(-c4ccco4)nc3)c3ncn(C4CCCC4)c3n2)CC1 (stereo unspecified) | -18.6% (active)
43 | CCCCCN(CCCCC)C(C)C(O)c1ccc2cc(Cl)c3ccccc3c2c1 (stereo unspecified) | 86.2% (inactive)
44 | O=C(NNC(=O)c1ccncc1)Nc1ccc([N+](=O)[O-])cc1 | 115% (inactive)
45 | CC1(C)CNC(=O)N1 | 92.8% (inactive)
46 | O=C(N/N=C/c1ccccc1O)c1ccccc1 | 27.2% (inactive)
47 | CCn1nc(-c2ccccn2)c2cccnc2c1=S | 93.8% (inactive)
48 | CCN(CC)CCn1c(=N)n(CC(O)c2ccc(Cl)c(Cl)c2)c2ccccc21 (stereo unspecified) | 92.2% (inactive)
49 | O=C(O)c1ccc(CNc2ccc(C(=O)CCl)cc2)cc1 | 97.2% (inactive)
50 | COc1cc(CSc2nc3ccc(C)cc3c(=O)n2Cc2ccccc2)cc(OC)c1OC | 47.3% (inactive)
51 | COc1cc(C(c2c[nH]c3ccccc23)N2CCCC2)ccc1OCc1ccccc1 (stereo unspecified) | 80.1% (inactive)
52 | Cn1c([N+](=O)[O-])cnc1C=C1C(=O)c2ccccc2C1=O | 81.7% (inactive)
53 | [O-]c1c[n+](-c2ccc(Cl)cc2)no1 | 103% (inactive)
54 | O=C1CC[C@@H](C(=O)N[C@H]2CSSC[C@@H](C(=O)NCCc3ccccc3)NC(=O)[C@H](Cc3ccccc3)NC(=O)[C@@H]3CCCN3C(=O)[C@@H]3CCCN3C2=O)N1 | 87.5% (inactive)
55 | COc1cc(C2C(C#N)=C(c3c[nH]c4ccccc34)Nc3nc(N)[nH]c(=O)c32)cc(OC)c1OC (stereo unspecified) | 86.3% (inactive)
56 | COc1cc(C(=O)n2nc(N)c3c(C)cc(C)nc32)cc(OC)c1OC | 92.1% (inactive)
57 | N#CN1CC[C@H](C(=O)Nc2ncc(-c3ccccc3)s2)C1 | -6.52% (active)

Row | Compound | growth
58 | COC(=O)[C@]12CC[C@@H](C)[C@H](C)[C@@H]1C1=CC[C@@H]3[C@@]4(C)C[C@@H](O)[C@H](O)[C@@](C)(CO)[C@@H]4[C@H](O)C[C@@]3(C)[C@]1(C)CC2 | -42.8% (active)
59 | O=C1/C(=C/c2ccc(O)cc2)Oc2ccc(Cl)cc21 | 68.8% (inactive)
60 | COc1ccc(/C=C2\CCC3C(CCCC34OCCO4)C2=O)cc1 (stereo unspecified) | 97.8% (inactive)
61 | Cc1ccc2c3c(cccc13)-c1ccccc1C2=O | 91.1% (inactive)
62 | COc1ccc(C(=O)/C=C/c2cc(-c3ccc4c(c3)OCO4)n[nH]2)cc1OC | 39.6% (inactive)
63 | N=C(N)c1ccc(-c2ccc(-c3ccccc3)s2)cc1F | -62.7% (active)
64 | CN(C)c1ccc2c(c1)OC(N)=C(C#N)C2c1ccc2c(c1)CCCN2C (stereo unspecified) | 37.3% (inactive)
65 | CCOC(=O)c1c(C(F)(F)F)n([O-])c2ccc(OC)cc2[n+]1=O | 47.4% (inactive)
66 | CNC(=O)c1cc(Oc2ccc(NC(=O)Nc3ccc(Cl)c(OC4CCCCC4)c3)c(F)c2)ccn1 | 48.4% (inactive)
67 | COC(=O)[C@]12CC[C@@H](C)[C@H](C)[C@@H]1C1=CC[C@@H]3[C@@]4(C)CC(=O)[C@H](O)[C@@]5(C)COC(=C45)C[C@@]3(C)[C@]1(C)CC2 | -74.7% (active)
68 | O=[N+]([O-])c1ccc(-c2nc(Cl)c3c(n2)CCCC3)o1 | 63.6% (inactive)
69 | C/C(=N\NC(N)=S)C(C)(C)O | 89.2% (inactive)
70 | FC(F)(F)c1ccc(-c2ncc(-c3ccc(C(F)(F)F)cc3)c(NCc3cc(C(F)(F)F)cc(C(F)(F)F)c3)n2)cc1 | 46.7% (inactive)
71 | Oc1[nH]c2ccccc2c1/C=c1/cc2c(c(-c3ccc(C(F)(F)F)cc3)n1)=Nc1ccccc1-2 | 54.1% (inactive)
72 | Cc1ccc(C(=O)O)c(N)c1C | 98.6% (inactive)
73 | CC(=O)n1nc(C(=O)OC(C)(C)C)c2cc(F)c(F)cc21 | 105% (inactive)
74 | COc1cc(N=C2C(=O)N(Cc3ccccc3)c3ccccc32)cc(OC)c1OC | 88.3% (inactive)
75 | NC(N)=NS(=O)(=O)c1ccc(Nc2ccc3nnc(-c4ccncc4)n3n2)cc1 | 96.5% (inactive)
76 | CC(=O)c1ccc(NCn2nc(-c3ccc(Cl)cc3)oc2=S)cc1 | 106% (inactive)
